Consider 43 compounds from paper PMC4336329 (PLoS ONE, 2015).

Hit rate of the full screen: of about 310,000 compounds, about 2,200 (0.71%) showed an effect of 50% or more. Effects have a minus sign here. The full list was thinned out, with strong results kept by preference.

The target of the assay is human ether-à-go-go-related gene (hERG) potassium channel (human, UniProt Q12809). Put plainly: primary screen, population patch clamp on CHO cells stably expressing hERG; higher = less effect of the substance.
Sequence of human ether-à-go-go-related gene (hERG) potassium channel (Q12809 whole entry, looked up): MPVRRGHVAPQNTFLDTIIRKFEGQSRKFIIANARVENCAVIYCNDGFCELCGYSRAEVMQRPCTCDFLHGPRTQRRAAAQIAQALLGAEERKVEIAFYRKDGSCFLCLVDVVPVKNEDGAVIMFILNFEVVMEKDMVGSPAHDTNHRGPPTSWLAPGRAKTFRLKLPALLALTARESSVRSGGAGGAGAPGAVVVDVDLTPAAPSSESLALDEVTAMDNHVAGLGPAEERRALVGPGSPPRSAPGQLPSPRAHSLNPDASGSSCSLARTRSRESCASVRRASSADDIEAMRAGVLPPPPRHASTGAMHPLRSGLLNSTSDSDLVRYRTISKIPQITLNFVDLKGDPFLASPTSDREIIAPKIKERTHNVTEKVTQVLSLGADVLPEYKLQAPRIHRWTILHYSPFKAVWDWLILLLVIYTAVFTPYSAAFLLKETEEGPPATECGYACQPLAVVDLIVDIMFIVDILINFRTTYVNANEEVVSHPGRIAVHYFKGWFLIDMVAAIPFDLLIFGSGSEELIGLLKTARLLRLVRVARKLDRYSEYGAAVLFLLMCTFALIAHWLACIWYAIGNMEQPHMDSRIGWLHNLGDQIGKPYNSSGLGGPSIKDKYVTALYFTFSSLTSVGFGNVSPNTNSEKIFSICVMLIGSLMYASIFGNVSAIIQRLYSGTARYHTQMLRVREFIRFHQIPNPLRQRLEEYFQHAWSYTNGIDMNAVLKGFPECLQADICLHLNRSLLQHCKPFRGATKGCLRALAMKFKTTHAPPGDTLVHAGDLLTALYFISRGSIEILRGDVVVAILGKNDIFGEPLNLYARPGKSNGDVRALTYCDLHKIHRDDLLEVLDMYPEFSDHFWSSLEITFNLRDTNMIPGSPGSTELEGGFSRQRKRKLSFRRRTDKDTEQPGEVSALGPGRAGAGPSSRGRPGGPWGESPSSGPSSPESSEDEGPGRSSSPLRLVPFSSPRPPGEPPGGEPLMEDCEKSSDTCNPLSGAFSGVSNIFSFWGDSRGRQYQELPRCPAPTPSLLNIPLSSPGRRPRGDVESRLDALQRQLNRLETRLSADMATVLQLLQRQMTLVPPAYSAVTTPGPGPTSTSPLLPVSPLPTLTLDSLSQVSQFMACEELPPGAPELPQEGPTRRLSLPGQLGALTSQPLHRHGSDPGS
In the case of `COc1cc2c(cc1OC)C(COc1cc(C)cc(C)c1)N(C(C)=O)CC2` (stereo not shown), the “hERG current change (%, negative = inhibition) at 1uM” value amounted to 2.4%.

For `CCN1CCN(c2nc3c(c(=O)[nH]c(=O)n3C)n2CCCc2ccccc2)CC1`, the “hERG current change (%, negative = inhibition) at 1uM” value is listed as -81.5%. As for `C=CCNC(=O)c1onc(CSc2cccc(OC)c2)c1C(=O)O`, the figure is 18.7%; as for `COc1ccc(OCCCC(=O)Nc2nc(C)c(C(C)=O)s2)cc1`, 10.2%; as for `CCOCCCN(C)C1CCN(C(=O)c2oc3ccccc3c2NC(=O)c2ccc(F)cc2)CC1`, -85.6%. As for `CC1(C)O[C@@H]2C[C@H]3[C@@H]4C[C@H](F)C5=CC(=O)CC[C@]5(C)[C@H]4[C@@H](O)C[C@]3(C)[C@]2(C(=O)CO)O1`, the figure is 18.1%; as for `Cc1ccc(C(OCC(O)CN2CCCCC2CO)c2ccccc2)cc1` (stereo not shown), -39.7%; as for `COC(=O)c1ccc(NC(=S)Nc2ccc(O)cc2)cc1`, 5.34%. As for `CCOC(=O)c1c(NC(=O)c2cc(CC(C)C)on2)sc(C(C)=O)c1C`, the figure is 12.5%; as for `COc1ccccc1NC(=S)NC(NC(=O)c1ccco1)C(Cl)(Cl)Cl` (stereo not shown), 4.44%.

Consider `Cc1ccc(C#CC[N+]2(C)CCCCC2)cc1.[Br-]`, for which the “hERG current change (%, negative = inhibition) at 1uM” value turned out to be 14.2%. As for `OCCC1CN(Cc2cc(F)ccc2-n2cccn2)CCN1Cc1ccc(F)cc1` (stereo not shown), the figure is -36.9%.

Take `CC(C)CCN1CCN(Cc2cccn2-c2cccnc2)CC1CCO` (stereo not shown): the “hERG current change (%, negative = inhibition) at 1uM” value was -9.84%. As for `O=C(NCc1ccccc1)C(=O)NCC1OCCN1C(=O)c1cccs1` (stereo not shown), the figure is -54.6%; as for `CCc1nnc(NC(=O)C2COc3ccccc3O2)s1` (stereo not shown), 2.41%; as for `OCC1(CCOc2ccccc2)CCN(Cc2ccccc2C(F)(F)F)CC1`, 3.9%.

With `C=CCNc1cccc(Br)c1`, the “hERG current change (%, negative = inhibition) at 1uM” value worked out at 12.5%.

In the case of `CC(NC(=O)C(C)N1C(=O)c2cccc([N+](=O)[O-])c2C1=O)c1ccccc1` (stereo not shown), the “hERG current change (%, negative = inhibition) at 1uM” value was 14.9%. For `CCC(C)NS(=O)(=O)c1ccc(NC(C)=O)cc1` (stereo not shown), the “hERG current change (%, negative = inhibition) at 1uM” value is recorded as 11.2%. Take `CCOC(=O)C1(Cc2cccc(F)c2)CCN(Cc2cn(CC)nc2C)CC1`: the “hERG current change (%, negative = inhibition) at 1uM” value was -6.14%. As for `C=CCN=C1SC(C)C(=O)N1S(=O)(=O)c1ccccc1` (stereo not shown), the figure is 4.31%; as for `O=S(=O)(Nc1ccc(-c2ccc3nncn3n2)cc1)c1cccc(F)c1`, 14.1%; as for `CC1CC(C)CN(Cc2nc(N)nc(Nc3ccccc3)n2)C1` (stereo not shown), -52.3%. With `CCOC(=O)C1(CCCc2ccccc2)CCN(C(=O)CSC)CC1`, the “hERG current change (%, negative = inhibition) at 1uM” value was 3.88%. As for `Cc1csc(NC(=O)CSc2nnc(CCNC(=O)c3ccc(Cl)c(Cl)c3)n2C)n1`, the figure is 2.76%; as for `O=C(Nc1cc(C(=O)N2CCCC2)ccc1N1CCCC1)c1ccccc1`, -83.5%; as for `CCCC(=O)Nc1ccccc1NC(=O)CN(C)S(=O)(=O)c1ccccc1`, 9.94%.

As for `CCOC(=O)N1CCN(Cc2cc(=O)oc3cc4c(cc23)CCC4)CC1`, the “hERG current change (%, negative = inhibition) at 1uM” value is recorded as -3.49%. On to `COCCCNC(=O)Cn1c(=O)n(CCCCCC(=O)Nc2ccccc2)c(=O)c2sccc21`, for which the “hERG current change (%, negative = inhibition) at 1uM” value amounted to 14%. For the compound `CCOC(=O)N1CCC(N2CCCC(C(=O)c3ccc4cc(OC)ccc4c3)C2)CC1` (stereo not shown), the “hERG current change (%, negative = inhibition) at 1uM” value is -55.1%. As for `Cc1cccc2c(N)c3c(nc12)N(C)CC3.O=C(O)C(=O)O`, the figure is 7.57%. As for `COc1cc(/C=N/NC(=O)C2CCN(CC(O)COCc3ccccc3)CC2)cc(OC)c1OC` (stereo not shown), the figure is -34.2%. As for `Nc1nc(CN2CCN(c3ccccn3)CC2)nc(Nc2ccc(Cl)cc2)n1`, the figure is -56.2%.

Consider `O=C(CC1OC(=O)c2ccccc21)Nc1cccc(S(=O)(=O)N2CCCCCC2)c1` (stereo not shown), for which the “hERG current change (%, negative = inhibition) at 1uM” value was 0.598%. Turning to `COc1ccccc1CCNC(=O)C(=O)NCC1OCCN1S(=O)(=O)c1cc(F)ccc1F` (stereo not shown), the “hERG current change (%, negative = inhibition) at 1uM” value was 8.74%. As for `COc1cc(OC)cc(C(=O)Nc2ccc3c(c2)OCCO3)c1`, the figure is 7.93%. As for `CC1(c2ccc(OC(F)F)cc2)NC(=O)N(CC(=O)Nc2ccc(OC(F)F)cc2)C1=O` (stereo not shown), the figure is -100%; as for `Cl.c1ccc(Nc2c3c(nc4ccccc24)CCC3)cc1`, -33.1%. As for `Cc1ccc(NC(=O)CSCC(=O)NCc2cccc(C(F)(F)F)c2)cc1`, the figure is 6.6%; as for `C/C(=N\NC(=O)c1ccccc1)c1ccc(-n2ccnc2)cc1`, 8.54%; as for `CN1CCNC(=O)C1CC(=O)N1CC=C(c2ccc(F)cc2)CC1` (stereo not shown), 16.2%. For the compound `CCOc1ccc(S(=O)(=O)NCC(c2ccc3c(c2)OCO3)N2CCN(C)CC2)cc1` (stereo not shown), the “hERG current change (%, negative = inhibition) at 1uM” value worked out at -3.34%. As for `Cc1c(Br)c([N+](=O)[O-])nn1C(C)C(=O)NCc1cccnc1` (stereo not shown), the figure is -7.67%.
